TRHR PAM: qHTS for Small Molecule Agonists and Allosteric Enhancers of Human TRH Receptor: Primary Screen for Enhancers | TRHR cells, fluo-8 calcium fluorescence, EC20 TRH enhancement | enhancement, % at 2 µM | AID 493056, 2011 | Thyrotropin-releasing hormone receptor (Homo sapiens), P34981 | 360,000 compounds, 0.66% hits; in the data active = enhancement above about 30%; also: 0% is about no effect
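TRHR-expressing cells loaded with fluo-8 calcium dye were read kinetically (ex 480/em 530) during compound addition, then stimulated with an EC20 of TRH (10 nM final). Enhancement of the Gq-mediated intracellular calcium response was scored.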
D1 agonist: Allosteric Agonists of the Human D1 Dopamine Receptor: qHTS; activation, % at 2 µM; D(1A) dopamine receptor (Homo sapiens), P21728; 360,000 compounds, 1% hits; HEK293 T-REx D1 cells, calcium flux, agonist mode; also: 0% is about no effect
Target sequence (P21728 whole entry, looked up): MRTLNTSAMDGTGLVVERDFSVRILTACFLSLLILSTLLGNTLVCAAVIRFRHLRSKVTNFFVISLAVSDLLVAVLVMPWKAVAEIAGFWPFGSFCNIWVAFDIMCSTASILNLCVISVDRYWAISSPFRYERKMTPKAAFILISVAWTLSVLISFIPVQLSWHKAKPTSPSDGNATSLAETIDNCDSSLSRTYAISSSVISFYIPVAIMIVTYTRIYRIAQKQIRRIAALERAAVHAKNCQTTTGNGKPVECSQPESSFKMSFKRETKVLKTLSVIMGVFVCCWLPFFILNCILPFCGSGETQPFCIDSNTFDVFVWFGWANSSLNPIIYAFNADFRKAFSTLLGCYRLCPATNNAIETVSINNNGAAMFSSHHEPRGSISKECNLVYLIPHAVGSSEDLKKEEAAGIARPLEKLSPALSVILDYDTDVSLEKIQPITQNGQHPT
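Agonism was scored from calcium flux recorded over 180 s (1 read/s) after pintool compound addition, following a 10-cycle baseline. Cells were inducible force-coupled HEK293 TREx D1, plated overnight at 30 C and loaded with no-wash calcium dye.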
D1 PAM: Potentiators of Human D1 Dopamine Receptor: qHTS. D(1A) dopamine receptor (Homo sapiens), P21728. HEK293 TREx D1 cells, calcium flux, dopamine EC20 potentiation. potentiation, % at 10 µM. 360,000 compounds, 0.036% hits; in the data active = potentiation above about 30%; also: 0% is about no effect
TRHR ag: qHTS for Small Molecule Agonists and Allosteric Enhancers of Human TRH Receptor: Primary Screen for Agonists | AID 493084, 2011 | 360,000 compounds, 0.18% hits | TRHR cells, calcium flux fluo-8, FDSS agonist mode | activation, % at 2 µM | Thyrotropin-releasing hormone receptor (Homo sapiens), P34981; also: 0% is about no effect
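Fluo-8-loaded TRHR cells; 10 s baseline, compound added, kinetic Ca2+ fluorescence read 1/s, agonist mode.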
D1 antag: Antagonist of Human D 1 Dopamine Receptor: qHTS; D(1A) dopamine receptor (Homo sapiens), P21728; HEK293 TREx D1 cells, calcium flux, dopamine EC80; stronger effect = lower value; activity change, negative = inhibition, % at 10 µM; 360,000 compounds, 3.2% hits; AID 504652, 2011; in the data active = activity change below about -30%; also: % is scaled to controls: 0 for no effect and ±100 for the full control effect
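Using tetracycline-induced force-coupled D1 Hek293 cells and a calcium dye, signals were followed for 180 s after compound, then for 180 s after EC80 dopamine, to detect inhibitors.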
* marks the source's active call; other numbers are inactive results; · = not tested or not shown. Shown are actives, neighbours in structure and some others; about 4.7% of the full set was active somewhere. Rule as the data show it, unless noted: active = activation above about 30%; inactive = the rest.

SMILES | TRHR PAM | D1 agonist | D1 PAM | TRHR ag | D1 antag
Cc1ccc(C)c(S(=O)(=O)NCc2ccc(C(=O)N3CCN(C)CC3)cc2)c1 | 3.5 | 3.8 | -3.6 | -0.2 | -31.7*
CCN1CCN(c2ccc(NC(=O)CCc3c(C)nc4c(-c5ccccc5)c(C)nn4c3C)cc2)CC1 | 0.7 | 4.1 | -10.1 | -1.0 | -84.2*
O=[N+]([O-])c1ccc(N2CCN(CCOc3nonc3-c3ccccc3)CC2)c(Cl)c1 | -0.3 | 0.4 | 2.5 | 0.0 | -7.0
OCCNCc1c(OCc2ccc(Cl)cc2)ccc2ccccc12 | 2.7 | 160.4* | -12.1 | -0.6 | -37.7*
COc1ccc(CNC(=O)CCCc2nnc3n(C(C)C)c(=O)c4sccc4n23)cc1 | 6.5 | 1.8 | -5.1 | -0.2 | -15.8
Cc1ccc(Oc2nccc(-c3ccc(Cl)cc3)n2)cc1 | 1.7 | 26.3 | -18.9 | 0.5 | -30.4*
C/C(=N\NC(=O)c1ccncc1)c1cc2ccccc2o1 | 2.2 | -0.2 | -3.4 | -0.3 | -25.8
COc1ccc(Cn2c(=O)[nH]c3cc(C(=O)N4CCN(c5cc(Cl)ccc5C)CC4)ccc3c2=O)cc1 | 8.4 | 1.6 | 1.6 | 0.1 | 13.7
COc1cc(NC(=O)Cn2c(=O)ccc3cc(S(=O)(=O)N4CCCC4)ccc32)cc(OC)c1 | -2.3 | 1.3 | -1.1 | 0.8 | 6.8
C=C(C)COc1ccc(-c2[nH]ncc2Oc2cccc(OC)c2)c(O)c1 | 1.7 | 5.3 | -4.5 | 0.2 | -38.6*
CNC(=O)c1cnc2sc(N3CCC(C)CC3)nn2c1=O | 28.7 | 0.9 | -1.7 | 0.4 | -16.6
COc1cc(/C=C2\SC(=Nc3ccccc3)NC2=O)cc(Cl)c1O | 20.4 | 156.6* | -2.2 | 150.2* | 5.3
COc1cc2c(cc1OC)CN(CC(=O)NC(=O)NCc1ccccc1)CC2 | -0.9 | 3.2 | 4.2 | -0.1 | -16.3
O=C(OCn1ncc(Cl)c(Cl)c1=O)c1ccc(C(F)(F)F)cc1 | -13.3 | 0.5 | -4.2 | 0.1 | -48.3*
Cc1nc(SCCOc2ccc(F)cc2)c2ccccc2n1 | 2.4 | 33.6* | -11.1 | 0.3 | 3.2
Nc1nc(-c2cccs2)c(CC(=O)O)s1 | 28.5 | -1.4 | 9.6 | 0.4 | -38.4*
CN1C[C@@H]2C(c3ccccc3)C3(c4cccnc4)CC2(C3)[C@H]1c1ccccc1 (stereo partly specified) | 4.5 | 2.1 | -0.6 | 0.4 | -38.6*
O=C(NCCc1c[nH]c2ccccc12)/C(=C\c1cccs1)NC(=O)c1ccccc1 | -1.8 | 0.2 | -6.7 | -0.2 | -42.0*
Cc1cc(C=C2C(=O)c3ccccc3C2=O)c(C)n1-c1cccc(C(=O)O)c1 | 4.4 | 8.5 | -2.4 | 8.7 | -4.4
Cc1ccc(-c2csc3nc[nH]c(=S)c23)cc1 | 0.2 | 2.4 | -1.1 | -0.6 | -7.6
O=C(NN=C1CCCC1)c1cc(Br)ccc1O | 1.5 | 11.7 | -4.5 | 1.2 | -17.7
O=c1[nH]c(Nc2ccccc2)cc2ccccc12 | -9.8 | 37.8* | -1.0 | 0.1 | 33.5
COC(=O)[C@@H](NC(=O)c1ccc(OC2CCN(Cc3ccccn3)CC2)cc1)C(C)C | -5.9 | 4.2 | -1.4 | 0.7 | 1.2
COc1ccc(C2CC(O)(c3ccccc3)Oc3cc(OC)c(OC)c(OC)c32)cc1 (stereo unspecified) | -6.9 | 2.6 | -3.4 | -0.3 | -36.2*
Cc1c(C(=O)NCc2ccco2)oc2c(F)cccc12 | 37.0* | 0.6 | -6.7 | 0.3 | -20.1
SMILES | TRHR PAM | D1 agonist | D1 PAM | TRHR ag | D1 antag
CCO[C@@H]1OC(C(=O)NC2CC2)=C[C@H](c2ccc(Br)cc2)[C@H]1CCCO | -0.7 | 3.1 | 2.6 | 0.3 | 10.7
COc1ccc(Br)c2c1-c1nc(NC(=O)c3ccccc3SC)sc1C2 | -9.1 | -1.5 | -8.2 | -1.0 | -36.2*
Cc1cccc(Nc2ncnc(N)n2)c1 | -1.7 | 1.7 | -6.0 | 1.9 | -32.6*
O=C(CCCN1CCC(C(=O)c2ccc(F)cc2)CC1)c1ccc(F)cc1 | -7.8 | 7.2 | -8.5 | -0.9 | -84.5*
Cc1ccc(Nc2nc3ccccc3c3nnc(C)n23)c(C)c1 | -0.4 | 4.5 | 5.3 | -0.5 | 13.1
Cc1ccc(NC(=O)C(C)c2cccc(C(=O)c3ccccc3)c2)cc1O (stereo unspecified) | -3.8 | 17.3 | -11.9 | -0.1 | -31.6*
S=C(Nc1ccc(Cl)cc1)NC1CCN(Cc2ccccc2)CC1 | 38.3* | 39.4* | -0.1 | 4.8 | -78.1*
CCNC(=O)C1CCCN1S(=O)(=O)c1ccc2ccccc2c1 (stereo unspecified) | -0.9 | 0.3 | -4.8 | -0.7 | -6.1
Cc1cc(C)c2c(=O)n(CC(=O)Nc3cccc(Cl)c3C)sc2n1 | -12.8 | 37.4* | -6.6 | 3.6 | -3.4
O=C1CCc2cc(S(=O)(=O)Nc3ccccc3Cl)ccc2N1 | 2.0 | 3.0 | -2.2 | 0.0 | -7.4
CC(=O)c1cccc(NC(=O)c2cnn(-c3cccc(C)c3)c2-n2cccc2)c1 | -3.0 | 1.1 | -5.2 | 0.1 | -4.9
O=C(Nc1ccc(Cl)cc1)Nc1ccccc1CC[N+](=O)[O-] | -3.8 | 34.9* | -7.8 | 0.2 | -39.4*
COc1ccc(CCNC(=S)NC2CCN(Cc3ccccc3)CC2)cc1 | 0.0 | 41.7* | -2.5 | 3.4 | -28.0
O=C1CN(C(=O)COC(=O)CCSc2ccccc2Cl)c2ccccc2N1 | 33.2* | 8.5 | -1.1 | -1.5 | 11.9
CCc1cc2c(s1)c1cnn(Cc3ccccc3F)c(=O)c1n2C | 0.5 | 24.4 | -1.2 | 1.1 | 8.9
Cc1ccc(S(=O)(=O)NCc2csc(C)n2)cc1 | -6.1 | -0.1 | 3.0 | -0.5 | 1.4
CN1/C(=C\C(=O)COC(=O)c2ccc(O)c(O)c2)C(C)(C)c2ccccc21 | 12.8 | 19.1 | -12.8 | -0.5 | -26.2
O=C(COc1ccccc1)Nc1ccc([N+](=O)[O-])cc1 | 2.9 | 14.1 | -8.5 | 0.5 | -81.6*
CCN(C(=O)Cn1ncc2c(=O)oc3ccc(C)cc3c21)c1cc(OC)ccc1OC | -7.5 | -0.5 | 0.2 | -1.9 | 8.4
Cc1ccc([N+](=O)[O-])cc1NC(=S)NCCc1ccccc1 | -5.2 | 23.4 | -4.1 | -0.1 | -35.8*
O=[N+]([O-])c1ccc(NC(=S)NCc2ccc(F)cc2)cc1 | 2.2 | 20.8 | -5.2 | 1.5 | -35.1*
COc1cc(OC)c(NC(=O)CN2C(=O)CCn3nc(-c4cccn4C)cc32)cc1Cl | -1.0 | 1.2 | 0.6 | 0.3 | -19.2
COc1ccccc1-n1c(SCC(N)=O)nnc1-c1ccc(S(=O)(=O)N2CCCCC2)cc1 | -1.9 | 2.2 | 2.9 | 0.0 | 1.8

Screening results from PubChem BioAssay.
